Most compounds without a hit are left out; they make up all but 0.9% or so of the library.
SRC1 TRFRET art – TR-FRET detection interference compounds, primary screen, artefact control for PPARgamma SRC-1 recruitment agonists, biochemical, TR-FRET emission ratio | TR-FRET detection artefact counter-screen; stronger effect = higher value | TR-FRET ratio at 8 µM | 99,000 tested, 0.34% active; in the data active = TR-FRET ratio above about 2300
SRC3 TRFRET art – TR-FRET detection interference compounds, artefact control for PPARgamma SRC-3 recruitment agonists, biochemical, TR-FRET ratio; TR-FRET artefact counter-screen, PPARgamma/SRC-3 format; stronger effect = higher value; TR-FRET ratio at 8 µM; 99,000 tested, 0.39% active
PPARg SRC2 recr – agonists of PPARg-SRC-2 recruitment, primary screen, biochemical, HTS | Peroxisome proliferator-activated receptor gamma (Homo sapiens), P37231 | PPARgamma LBD-SRC-2 recruitment | activation, % at 8 µM | 200,000 tested, 0.34% active | AID 1032, 2008; in the data active = activation above about 22%;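 also: 0% = vehicle and 100% = reference agonist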
Target sequence (P37231 whole entry, looked up, the tested form may be a part): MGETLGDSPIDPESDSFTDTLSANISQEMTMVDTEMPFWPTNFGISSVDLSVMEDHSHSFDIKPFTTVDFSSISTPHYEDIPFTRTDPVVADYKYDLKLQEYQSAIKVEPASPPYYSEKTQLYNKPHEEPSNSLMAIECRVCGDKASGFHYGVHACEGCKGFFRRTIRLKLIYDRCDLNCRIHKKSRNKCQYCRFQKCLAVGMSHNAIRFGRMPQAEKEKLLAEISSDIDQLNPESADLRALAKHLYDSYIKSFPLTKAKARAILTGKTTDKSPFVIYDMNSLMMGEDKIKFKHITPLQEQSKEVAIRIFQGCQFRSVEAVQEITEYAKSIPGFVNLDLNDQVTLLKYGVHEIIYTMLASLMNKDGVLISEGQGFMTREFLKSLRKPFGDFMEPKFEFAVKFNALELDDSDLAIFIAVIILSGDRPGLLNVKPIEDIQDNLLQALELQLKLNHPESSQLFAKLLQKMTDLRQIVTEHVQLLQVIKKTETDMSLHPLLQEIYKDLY
PPARg SRC3 recr – PPARgamma agonists recruiting SRC-3 coactivator, primary screen, biochemical | Peroxisome proliferator-activated receptor gamma (Homo sapiens), P37231 | 200,000 tested, 0.26% active | biochemical PPARgamma/SRC-3 coactivator recruitment assay | activation, % at 8 µM; in the data active = activation above about 23%;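 also: 0% = DMSO and 100% = reference agonist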
SRC2 TRFRET art – TR-FRET signal artefacts, primary screen, artefact control for PPARgamma SRC-2 agonist project, biochemical. TR-FRET artefact counter-screen; stronger effect = higher value. TR-FRET ratio at 8 µM. 200,000 tested, 0.4% active
PPARg SRC-1 ag – PPARgamma agonists recruiting SRC-1 coactivator, primary screen, biochemical; PPARgamma-SRC-1 coactivator recruitment biochemical assay; 200,000 tested, 0.41% active; Peroxisome proliferator-activated receptor gamma (Homo sapiens), P37231; activation, % at 8 µM; in the data active = activation above about 19%;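 also: 0% = DMSO and 100% = reference agonist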
PPARg SRC2 ag – agonists of PPARgamma SRC-2 coactivator recruitment, confirmation, biochemical, HTS; activation, % at 8 µM; shares compounds with PPARg SRC3 recr; biochemical SRC-2 recruitment by PPARgamma; 790 tested, 52% active; AID 1297, 2008; in the data active = activation above about 22%;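 also: 0% = vehicle alone and 100% = reference agonist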
PPARg SRC1 ag – PPARgamma agonists recruiting SRC-1 coactivator, confirmation, biochemical. AID 1300, 2008. shares compounds with PPARg SRC3 recr. 790 tested, 43% active. activation, % at 8 µM. PPARgamma–SRC-1 coactivator recruitment biochemical assay; in the data active = activation above about 20%;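 also: 0% = vehicle wells and 100% = reference agonist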
PPARg SRC3 ag – PPARgamma-driven SRC-3 coactivator recruitment agonists, confirmation, biochemical. shares compounds with PPARg SRC3 recr. biochemical PPARgamma-SRC-3 coactivator recruitment, agonist mode. activation, % at 8 µM. 790 tested, 29% active. AID 1301, 2008; in the data active = activation above about 24%;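 also: 0% = vehicle wells and 100% = reference agonist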
* hit, by the source's call; . = no result shown. Rule as the data show it, unless noted: active = TR-FRET ratio above about 2000; inactive = the rest.

SMILES	SRC1 TRFRET art	SRC3 TRFRET art	PPARg SRC2 recr	PPARg SRC3 recr	SRC2 TRFRET art	PPARg SRC-1 ag	PPARg SRC2 ag	PPARg SRC1 ag	PPARg SRC3 ag
C=CCOc1ccc(C2C(C(=O)c3ccco3)=C(O)C(=O)N2c2nnc(C)s2)cc1 (configuration not stated)	2094	1863	25*	14	2019*	14	26*	24*	16
COc1ccc2c(c1)oc(=O)c1c3ccccc3[nH]c21	4961*	3944*	56*	41*	3710*	48*	44*	33*	27*
Cn1c(=O)cc(SCC(=O)NCC2CCCO2)c2ccc(Cl)cc21 (configuration not stated)	.	.	90*	112*	2967*	63*	43*	28*	29*
O=C1NC(=S)S/C1=C\c1ccc(SCc2ccco2)o1	1829	1738	33*	14	1647	21*	2	6	2
CCOC(=O)c1c(C)[nH]sc1=S	.	.	58*	70*	2727*	40*	33*	21*	25*
COc1ccccc1OCC(=O)Nc1nnc(-c2ccco2)s1	.	.	31*	35*	2199*	28*	24*	21*	15
O=C(Nc1nccc(-c2cccs2)n1)c1cccs1	.	.	4	3	1536	-2	.	.	.
CCn1c(=O)cc(SCC(=O)NCCCN2CCC(C)CC2)c2ccccc21	2386*	1905	26*	9	1872	14	21	13	12
O=c1c(Br)c(Br)cnn1-c1ccccc1	2662*	2406*	34*	32*	2405*	38*	29*	17	20
Cc1cc(C)c2[nH]c(=O)c(CN(Cc3ccc4c(c3)OCO4)Cc3nnnn3C3CCCC3)cc2c1	.	.	-9	-15	1570	-7	.	.	.
O=C(NC(=S)Nc1ccc(S(=O)(=O)Nc2nccs2)cc1)c1ccccc1	1767	1629	5	0	1692	9	.	.	.
Cc1onc(-c2c(Cl)cccc2Cl)c1C(=O)N1C=CC(C(F)(F)F)=NCC1	.	.	10	10	1675	4	.	.	.
COC(=O)/C(=C(/F)Sc1cc(C)c(O)c(C)c1)C(F)(F)F	.	.	-4	-1	1422	0	.	.	.
Cn1c(=O)cc(SCC(=O)NCCC2=CCCCC2)c2ccc(Cl)cc21	1403	1608	-6	0	1438	-4	.	.	.
CC(C(=O)NCCN1CCOCC1)(c1ccccc1)c1ccccc1	1837	1655	0	0	1771	7	.	.	.
O=C(c1ccc2c(c1)OCO2)N1CCN(c2ccccc2)CC1	.	.	13	26*	1552	4	1	3	3
COc1cccc(C(=O)N=c2sc3cc(S(C)(=O)=O)ccc3n2C)c1	1973	1660	19	16	1798	27*	14	6	4
CC(=O)c1cnc(-c2ccccc2Cl)s1	2031	1925	15	13	1855	22*	20	12	10

High-throughput results from PubChem BioAssay.
